{"source": "PubChem BioAssay AID463173", "about": "(ICCB-Longwood Screening Facility, Harvard Medical School, 2010)", "note": "Screen size: about 52,000 compounds; about 4,300 (8.3%) were called active. For the sample, actives were picked, then their nearest neighbours and some compounds at random. Unmarked numbers belong to inactive results. Cut-off read from the data, not from the text of the source: active = survival mostly below about 52% (no sharp cut-off); inactive = mostly above about 56%.", "data": [{"system": "DeltatarO mutant", "assay": "S. aureus survival, RN4220 and DeltatarO strains – OD600, teichoic acid synthesis inhibitors, primary screen (AID 463173)", "settings": "S. aureus RN4220 wild type/DeltatarO growth, OD600, 18 h, stronger effect = lower value, screened at 18.75 µg/mL (by protocol)", "values": [{"smiles": "CC1CCC(NC(=O)c2ccc3c(c2)N(Cc2ccccc2)C(=O)c2ccccc2S3(=O)=O)CC1", "note": "(stereo not drawn)", "survival": "115%"}, {"smiles": "Cc1ccc2c(CC(=O)Nc3c(C(=O)c4ccc(F)cc4)oc4ccccc34)coc2c1", "survival": "60%"}, {"smiles": "O=C1CCc2cc(S(=O)(=O)NC(C(=O)Nc3ccc(F)cc3)c3ccccc3)ccc2N1", "note": "(stereo not drawn)", "survival": "100%"}, {"smiles": "CCc1ccc(C2c3c(-c4ccccc4)n[nH]c3C(=O)N2c2ccc(C(=O)O)cc2)cc1", "note": "(stereo not drawn)", "survival": "48% (active)"}, {"smiles": "CCCCNc1nc2c(c(=O)n(C)c(=O)n2C)n1CC(O)COc1ccccc1C", "note": "(stereo not drawn)", "survival": "42% (active)"}, {"smiles": "Oc1c(C(c2ccc(Cl)cc2)N2CCC3(CC2)OCCO3)sc2nc(-c3ccco3)nn12", "note": "(stereo not drawn)", "survival": "32% (active)"}, {"smiles": "O=C(CCn1c(=O)c2cccn2c2ccc(F)cc21)NCc1ccccc1F", "survival": "45% (active)"}, {"smiles": "O=C1OC(C(=O)Nc2ccc(Cl)c(C(F)(F)F)c2)Cc2ccccc21", "note": "(stereo not drawn)", "survival": "55%"}, {"smiles": "CCOC(=O)c1c(NC(=O)c2nc(SCC)ncc2Cl)sc2c1CCCC2", "survival": "91%"}, {"smiles": "COc1ccccc1N1CCN(C(c2ccc(Cl)cc2)c2nnc(-c3cccc(F)c3)o2)CC1", "note": "(stereo not drawn)", "survival": "62%"}, {"smiles": "CCOc1ccc(-c2nnc(SCC(=O)NCc3ccccc3)nc2-c2ccc(OCC)c(OC)c2)cc1OC", "survival": "80%"}, {"smiles": "Cc1ccc(OCCn2cc(C(=O)C3CCCCC3)c3ccccc32)cc1", "survival": "3% (active)"}, {"smiles": "COC(=O)c1ccccc1NC(=O)C1=C(C)C(=O)OC12CCC(C)CC2", "note": "(stereo not drawn)", "survival": "-23% (active)"}, {"smiles": "Cc1ccc(N(C)C(=O)Cn2ncc3c([nH]c4ccccc43)c2=O)cc1C", "survival": "37% (active)"}, {"smiles": "CCc1ccccc1Nc1cc(C(=O)NCc2ccc(C)cc2)c2ccccc2n1", "survival": "69%"}, {"smiles": "Cc1[nH]c2ccc(-c3nnc(SCC(=O)N4CCc5ccccc54)o3)cc2c1C", "survival": "84%"}, {"smiles": "CS(=O)(=O)Nc1ccc(-c2nc3ccccc3s2)cc1", "survival": "48%"}, {"smiles": "CC(C)(Cc1nc2ccccc2[nH]1)c1nc2ccccc2[nH]1", "survival": "97%"}, {"smiles": "Cc1ccc(OCc2nc(-c3ccc(C(=O)N4CCN(c5ccc(Cl)cc5)CC4)cc3)oc2C)cc1", "survival": "76%"}, {"smiles": "COc1ccc(C(=O)NCc2ccc3c(c2)CCN3C(=O)c2cccc(C)c2)cc1OC", "survival": "119%"}, {"smiles": "CC(C)Cc1nn2cc(-c3cccc(Br)c3)nc2s1", "survival": "112%"}, {"smiles": "Cc1ccc(-n2nc(C(=O)N3CCN(c4ccccc4F)CC3)c(=O)n(C)c2=O)cc1", "survival": "93%"}, {"smiles": "CCc1ccc(S(=O)(=O)Nc2ccc3c(c2)sc(=O)n3C)cc1", "survival": "91%"}, {"smiles": "CCCOc1ccc(-c2nonc2NC(=O)c2ccco2)cc1OCCC", "survival": "111%"}, {"smiles": "CCn1c(=O)c(=O)n(CC)c2cc(N3CCCCC3)c(NC(=O)c3ccccc3OC)cc21", "survival": "91%"}, {"smiles": "CCCOC(=O)c1c(C)oc2c1cc(NS(=O)(=O)c1ccc(OCC)cc1)c1ccccc12", "survival": "56% (active)"}, {"smiles": "Cc1ccc(N2CCN(C(=O)c3c(C)oc4ncnc(N5CCCCC5)c34)CC2)c(C)c1", "survival": "77%"}, {"smiles": "CC(C)OC(=O)CSc1nnc(-c2ccccc2)n1Cc1ccco1", "survival": "87%"}]}]}
